Most compounds without a hit are left out; they make up all but 3.3% or so of the library.
VACV mCherry inh: qHTS for Stage-Specific Inhibitors of Vaccinia Orthopoxvirus: mCherry Reporter Primary qHTS | Vaccinia virus mCherry reporter infection, fluorescence | Potency, µM (doses to about 36.5 µM), most hits filed as inhibitors | 310,000 tested, 0.63% active | AID 720579, 2013; calls by dose curve; tested in A549 cells; further: nearly all actives have a fitted effect of over 35% in size
HCV inh: qHTS Assay for Inhibitors of Hepatitis C Virus (HCV). Huh7.5.1 HCVcc-Cre infection, luciferase reporter, 44 h. Potency, µM (highest dose often 41.8 µM), most hits filed as inhibitors. 340,000 tested, 3.4% active. AID 651820, 2012; active means well fitted inhibition curve with a large enough effect; inconclusive means small, poorly fitted or top-dose-only effect, or another doubt; inactive means no such curve, though single readings can be large or run the other way
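Cells (1,000/well) were plated 4 h before compound, then infected with HCVcc-Cre virus (~0.5 moi). After 44 h further culture, infection was read as luciferase luminescence following a 15 min substrate incubation at room temperature.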
Vaccinia Venus: qHTS for Stage-Specific Inhibitors of Vaccinia Orthopoxvirus: Venus Reporter Primary qHTS; 330,000 tested, 0.46% active; AID 720580, 2013; Vaccinia virus Venus reporter expression, fluorescence; Potency, µM (highest dose often 36.5 µM), actives largely listed as inhibitors; calls by dose curve; tested in A549 cells; further: nearly all actives have a fitted effect of over 30% in size
Of the large screens only hits and unclear results are named; the others gave an inactive call.

CCn1c(CN2CCCCC2)nc2cc(NC(=O)c3ccc([N+](=O)[O-])cc3)ccc21	Vaccinia Venus inconclusive (no result: HCV inh)
O=C(Nc1ccc(Cl)cc1)Nc1ccc(Cl)c(Cl)c1	VACV mCherry inh 12.6µM, HCV inh inconclusive, Vaccinia Venus 11.2µM
COc1ccc2c(c1)-c1nc(/N=C/c3c(O)ccc4ccccc34)sc1CC2	VACV mCherry inh inconclusive, HCV inh 13µM
COc1ccc2ccccc2c1/C=N/NC(=O)c1cccc(Br)c1	HCV inh inconclusive
Cc1oc2cc3oc(=O)c(CCC(=O)NCCc4ccccc4F)c(C)c3cc2c1C	none (no result: HCV inh)
COc1cccc(C2(CC(=O)N3CCC(c4nc5ccccc5o4)CC3)CC(=O)N(C)C2=O)c1 (stereo not drawn)	none (no result: HCV inh)
CCC1Oc2ccccc2N(CC(=O)NC2CCCC2)C1=O (stereo not drawn)	none
CCN(CC)CCN(C(=O)c1c(F)cccc1F)c1nc2cc(C)cc(C)c2s1	HCV inh 10µM (no result: VACV mCherry inh, Vaccinia Venus)
CCOC(=O)[C@H]1[C@H]2COc3ccc(Br)cc3[C@@H]2N2C(=O)CN(CC3CCCO3)C(=O)[C@@]12C (stereo partly drawn)	none
COC(=O)c1cc2ccccc2c(-c2c(OC)c(C(=O)OC)cc3ccccc23)c1OC	VACV mCherry inh inconclusive, HCV inh 10µM
O=C(NCCc1cccnc1)c1cnn(-c2ncc3c(n2)-c2ccccc2CC3)c1C1CC1	none (no result: HCV inh)
COc1ccc(Sc2ccc(NC(=O)c3ccccc3Cl)cc2C#N)cc1	HCV inh 11µM (no result: VACV mCherry inh)
CCN(Cc1cc(=O)oc2cc(C)ccc12)c1ccccc1	HCV inh 22µM (no result: VACV mCherry inh, Vaccinia Venus)
Cc1ccc(C(=O)N/C(=C\c2ccc(-c3cccc([N+](=O)[O-])c3)o2)C(=O)NCCCN2CCOCC2)cc1	HCV inh 10µM (no result: VACV mCherry inh, Vaccinia Venus)
O=C(Cn1ccc2cc(S(=O)(=O)N3CCCCCC3)ccc21)NCc1ccccc1Cl	none (no result: HCV inh)
CCOC(=O)c1ccc(NS(=O)(=O)c2ccc3c(c2)OCCO3)cc1	none (no result: HCV inh)
C#CCN(C[C@@H]1[C@@H](OC(=O)NCc2ccco2)[C@@H](OC(=O)NCc2ccco2)Cn2c(=O)n(CCCCCC)c(=O)n21)S(=O)(=O)c1ccc(C)cc1	none (no result: HCV inh)
Cc1cc(=O)oc2c(C)c(OC(C)C(=O)NCCN3CCOCC3)ccc12 (stereo not drawn)	none
COc1ccccc1Nc1nc(NCCO)nc(N)c1[N+](=O)[O-]	none
CCOc1ccc(C(C)=O)cc1Cn1nc(C(=O)O)c2ccccc2c1=O	HCV inh 7.9µM
Cc1cc(C)cc(OCC(=O)Nc2ccc(N3CCN(C(=O)c4ccco4)CC3)cc2)c1	HCV inh inconclusive
Cc1ccccc1-c1noc(-c2ccc(Cl)cc2)n1	none
Cc1ncc2c(c1CNS(=O)(=O)N(C)C)CCN(C(=O)/C=C/c1cccc(F)c1)C2	none (no result: HCV inh)
CCn1cc2nc(SCc3cc(C)ccc3C)n(CCc3ccccc3)c(=O)c2n1	VACV mCherry inh inconclusive (no result: HCV inh)
Cc1cccc(N(C(=O)C(F)(F)F)C(C(=O)NC2CCCCC2)c2cccs2)c1 (stereo not drawn)	none
c1ccc(Cc2cc[n+](Cc3ccccn3)cc2)cc1	none
O=C(CSCc1cc(=O)n2ccsc2n1)Nc1ccccc1	none (no result: VACV mCherry inh, Vaccinia Venus)
O=C(C[N+]12CN3CN(CN(C3)C1)C2)c1ccc(Br)cc1	none (no result: HCV inh)
NC(=O)c1ccccc1NC(=O)c1ccc(-c2ccc(Br)cc2)o1	none (no result: HCV inh)
CCCCCc1ccc(S(=O)(=O)NCCc2ccncc2)cc1	HCV inh 10µM (no result: VACV mCherry inh, Vaccinia Venus)
Cc1ccc(OCC(=O)NC2CC(C)(C)NC(C)(C)C2)c(C)c1	none
C=CCn1c(=N)n(CC(O)COc2ccccc2OC)c2ccccc21 (stereo not drawn)	HCV inh inconclusive
O=[N+]([O-])c1cccc2nc3ccccc3c(NCCCn3ccnc3[N+](=O)[O-])c12	VACV mCherry inh 2.82µM, HCV inh inconclusive, Vaccinia Venus 1.41µM
COc1c(CC=C(C)C)c(O)cc2oc(=O)c3c4ccc(O)cc4oc3c12	HCV inh 4µM
CCCCc1c(C)nc2c(-c3ccc(Cl)cc3)c(C)[nH]n2c1=O	VACV mCherry inh 11µM, Vaccinia Venus inconclusive (no result: HCV inh)
O=[N+]([O-])c1ccc(/C=C/c2ccc3cccc([N+](=O)[O-])c3n2)cc1	none
Cc1oc2c(C)c3oc(=O)c(CCC(=O)NCCCn4ccnc4)c(C)c3cc2c1C	HCV inh 10µM
CCCN(C)C[C@@H]1OCc2cnnn2CCCC(=O)N([C@H](C)CO)C[C@H]1C	none (no result: HCV inh)
Cc1ccc(S(=O)(=O)N(C)c2ccc(OCC(=O)Nc3nc(-c4ccccc4)cs3)cc2)cc1	HCV inh inconclusive
CCCc1ccc(-c2cc(C(=O)N/N=C/c3ccc([N+](=O)[O-])o3)c3ccccc3n2)cc1	VACV mCherry inh inconclusive, HCV inh 10µM, Vaccinia Venus inconclusive
COc1cc(/C=N/Nc2ccccn2)ccc1OCC(C)C	VACV mCherry inh inconclusive, HCV inh 8.9µM
CCOc1ccc(NC(=O)CC2C(=O)N(c3cccc(C)c3)C(=O)N2Cc2ccco2)cc1 (stereo not drawn)	none (no result: HCV inh)
O=C(Nc1ccccc1)Nc1ccccc1Br	none
